Compound activity as filed in PubChem BioAssay.
The entries come from a sample that favours hits as a whole.
Pf Dd2 inh: inhibitors of Plasmodium falciparum Dd2 growth. Potency, µM (doses to about 28.9 µM), for inactives: at the top dose activity, negative = inhibition, most hits filed as inhibitors. hit rate 4.3% among 120,000. AID 1347417. P. falciparum Dd2 growth, SYBR Green, 72 h; active = well fitted inhibition curve with a large enough effect;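 also: plate controls were DMSO vehicle for no effect and reference drug for full effect; nearly all actives have a fitted effect of over 65% in size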
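Infected erythrocytes (Dd2, 0.3% parasitemia, 2.5% hematocrit final) are added to compound in RPMI-1640/Albumax II medium, grown 72 h at 37C in low oxygen, then lysed with saponin/Triton-X containing SYBR Green and read by fluorescence.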
Numbers without * were called inactive; i = inactive; [ ] = another dose, or the depositor's remark. Potency is read from the fitted curve at half-maximal effect.

SMILES	Pf Dd2 inh
CCOC(=O)N1CCN(C(=O)c2cccc(CC3CCNCC3)c2)CC1	-3%
COc1ccc(C(=O)N2CCC(c3noc(-c4cnccn4)n3)C2)cc1OC (centres undefined)	i[5.79 µM]
O=C(CCCc1ccccc1)N1CCC[C@H]1c1nc(-c2ccccc2Cl)no1	i
COc1ccc(CN2CC(Oc3ccccc3C(=O)NC3CC3)C2)cc1OC	i
O=C(NCc1ccccc1Cl)c1cc2c(s1)-c1ccccc1SC2	-1%
CC(C)(C)OC(=O)N1CCC(c2c(C(=O)NCCN3CCC(Cc4ccccc4)CC3)cnn2-c2ccccc2)CC1	2.8µM*
O=c1cc(-c2ccccc2)nc(SCc2nc(-c3ccc(Cl)cc3)no2)[nH]1	20%
O=C(Nc1ccc(-c2nnc3n2CCCC3)cc1)c1ccc(Cl)cc1	5µM*
Cc1ccccc1-c1ncc(CN2CCN(c3ccncc3C)CC2)cn1	-19%
COC(=O)CNC(=O)C1CCN(C(=O)C2CN(c3cccc(OC)c3)C(=O)N2)C1 (centres undefined)	-10%
CCc1ccc(C2CC(C(=O)NC(C)c3ccccc3)CN(C(=O)c3ccoc3)C2)cc1 (centres undefined)	i
O=C1NC2CCCCC2=C1CC(=O)N1CCOCC1 (centres undefined)	-16%
CCN1CCN(c2ccc(-c3nc(CCCc4ccccc4)no3)cn2)CC1	10µM*
CN(C)c1ccc(-c2nnnn2[C@H]2CO[C@H]3[C@@H]2OC[C@@H]3NS(=O)(=O)c2cccc3cccnc23)cc1	i
CC(C)c1noc(-c2cn(C3CCN(C(=O)c4cccc(OC(F)(F)F)c4)C3)nn2)n1 (centres undefined)	141%
Cc1cccc(NC(=O)CSc2nc3c([nH]c4ccccc43)c(=O)n2C)c1C	15%
COCCCNC(=O)CC(c1ccc(Cl)cc1)c1c[nH]c2ccccc12 (centres undefined)	-5%
CCOC(=O)c1cc(-c2ccc(OC)cc2)n(CCC(=O)NCc2ccccc2OC)c1C	7.9µM*
Cc1nn2c(c1-c1ccccc1C(N)=O)N(C(=O)Cc1cccc(F)c1)CCC2	13%[44.1 µM]
CN(C(=O)Cn1ccn2nc(-c3ccccc3)c(CO)c2c1=O)c1ccccc1	i
Cc1ccc(CNC(=O)Cn2c3ncccc3c(=O)n2-c2ccccc2)cc1	39%
COC(=O)c1ccc(Cn2c(SCc3ccccc3F)nc3ccncc32)cc1	-17%
CN1C(=O)CS(=O)C12CCN(C(=O)Nc1ccccc1)CC2 (centres undefined)	25%
CCN1CCCC(c2nc3ccc(C)cc3c(=O)[nH]2)C1 (centres undefined)	-17%[44.1 µM]
N#Cc1cccc(C(=O)NC2CCc3nnc(C4CC4)n3CC2)c1 (centres undefined)	13%
SMILES	Pf Dd2 inh
CNC(=O)c1cccc(-c2cnc3[nH]cc(CC(=O)N4CCC(OC)CC4)c3c2)c1	-13%[44.1 µM]
CCN(CC)CCNC(=O)c1ccc2c(=O)n3nc(Nc4cccc(Cl)c4C)sc3nc2c1	5.6µM*
COC(=O)[C@@H]1Cc2nc[nH]c2CN1C(=O)c1ccccc1	10%[44.1 µM]
COc1ccc(-c2nn(-c3ccccc3)cc2CN2CCC(CO)CC2)c(F)c1	i
O=[S+]1([O-])NCC2(CCCN(Cc3ccc(F)cc3)C2)Nc2ccccc21 (centres undefined)	i
O=C1NC(C(=O)NC2CC2)Cn2cccc21 (centres undefined)	25%
CCOc1ccccc1NC(=O)Cn1c(-c2ccc(F)cc2)nc(C)cc1=O	-19%
O=C(Cn1nc2c(cc1=O)CCCCC2)NCCCN1CCOCC1	1%
CCCN(C)C(=O)CC1COc2ccc(C(=O)NCCOC)cc2N1C (centres undefined)	-3%
O=C(NCc1ccc(F)cc1)C1CCc2nnc(-c3ccc(Cl)cc3Cl)n21 (centres undefined)	3.2µM*
COc1cccc(NS(=O)(=O)c2ccc3c(c2)CCCN3C(=O)C2CCC2)c1	-23%
O=C(Cc1ccc2c(c1)OCO2)N1CCNc2cnc(Nc3cccc(F)c3)nc2C1	-3%[44.1 µM]
O=C1[C@@H]2C[C@@H](CN2CC2CC2)Oc2ccccc2N1Cc1ccc(OC(F)(F)F)cc1	4µM*
CCOc1ccc(NC(=O)Cn2cc(C(=O)c3ccc(OC)cc3)c(=O)c3cc4c(cc32)OCO4)cc1	4%
COCCc1noc(-c2nnn3c2COC(c2ccc(OC)cc2)C3)n1 (centres undefined)	i
CCOC(=O)C1=C(C)N=C2SC=C(CC(=O)NCC3CCCO3)N2C1c1ccc(C)cc1C (centres undefined)	-13%
Cc1nn2c(c1-c1ccccc1OCc1ccccc1)N(C(=O)CCc1cccnc1)CCC2	i
CO[C@H]1C(=O)N(C(C)C)[C@H]1C1CCN(C(=O)Cn2ccnc2)CC1	39%
COC(=O)[C@@H](Cc1c[nH]c2ccccc12)NC(=O)[C@@H]1CN(C(=O)Nc2ccccc2)CCN1C(=O)NC(C)C	i
COc1ccc(CC(=O)NC2CCCc3c2[nH]c2ccc(F)cc32)cc1OC (centres undefined)	-16%
COc1ccc(Cl)cc1C(=O)NCc1nnc2cc(-c3nc(C4CC4)no3)ccn12	30%
COc1ccc(CCC(=O)N2CCC([C@@H]3CNC[C@H]3CO)CC2)cc1	16%
CCc1ccc2nc(N(Cc3cccnc3)C(=O)c3cccs3)sc2c1	3.2µM*
O=C1CC2CCN(Cc3ccc(C(F)(F)F)cc3)CC2CCN1 (centres undefined)	-19%
COc1ccc(C(=O)N2CCC3(CC2)NCCc2c3[nH]c3ccccc23)cc1	-18%
SMILES	Pf Dd2 inh
COc1ccc(-c2ccc3nc(-c4ccc(C)c(F)c4)oc3c2)c(OC)c1OC	11%
CCCc1ccc(C2Sc3ccccc3NC3=C2C(=O)c2ccccc23)cc1 (centres undefined)	3.2µM*
CCN1CCN(c2nc3c(s2)CN(Cc2ccccn2)CC3)CC1	i
CN(Cc1ccccc1)Cc1c(O)ccc2c(=O)c(-c3ccccc3)c(C(F)(F)F)oc12	4µM*
CCn1cc(S(=O)(=O)N2CCCCC2c2n[nH]c(C)n2)cn1 (centres undefined)	0%
COC(=O)[C@H](NC(=O)[C@@H]1[C@@H](NC(=O)Nc2cccc(OC)c2)CCN1C(=O)CSC)C(C)C	15%
CCc1ccc(S(=O)(=O)c2cn(C)c3cc(N4CCOCC4)c(F)cc3c2=O)cc1	-19%
O=C(NCC1CC1)c1cn(C2CN(C(=O)Cc3cccc(F)c3)C2)nn1	4%
CC(C)(C)C(=O)N1CCC2(CC1)C(=O)N(CC(=O)Nc1cccc(Cl)c1)CN2c1ccccc1	4µM*
Cn1nccc1C(=O)N1CCCC(c2noc(COc3ccccc3)n2)C1 (centres undefined)	-21%
NC(c1ccccc1)c1nnc2n1CCN(C(=O)N1CCCC1)C2 (centres undefined)	51%
O=C(COc1ccccc1)N1CCC2(CC1)CC(N(Cc1ccccc1)C1CC1)CCO2 (centres undefined)	3.2µM*
Cc1ccc(C(=O)N2C(C(=O)NC(C)C)COC23CCN(C(=O)c2ccccc2F)CC3)cc1 (centres undefined)	i
Cc1ccc(Nc2c3c(nc4nncn24)CCC3)cc1C	10µM*
O=C(c1ccc2nccn2c1)N1CCCC1	20%[44.1 µM]
COc1ccc(NC(=O)c2ccco2)cc1NC(=O)COc1ccc(C)cc1C	2.8µM*
CCOc1ccc(-c2nnc(SCC(=O)Nc3ccc(C)cc3C)o2)cc1	16%
COc1ccc(C(=O)N2CC(Oc3ccc4c(c3)OCO4)C2)cc1	7%
COC(=O)c1ccc2c(c1)N(Cc1cc(C)ccc1C)C(=O)c1ccccc1S2	i
CC1(C(=O)NCC2CCCCC2)CCCCC(=O)N1 (centres undefined)	i
CC(C)c1nc(CN(C)C(=O)C2CCC(=O)N(C3CCCC3)C2)cs1 (centres undefined)	-10%
